Compound activity from PubChem.
ATG4B inh – ATG4B protease inhibitors, primary screen, biochemical, fluorescence, uHTS; 340,000 tested, 0.51% active; ATG4B cleavage of LC3-PLA2, NBD-HPC fluorescence, 1 h; inhibition, % at 8.33 µM; AID 504462, 2011; in the data active = inhibition above about 40%
M1 PAM – human M1 muscarinic receptor positive allosteric modulators, primary screen, CHO-K1 cells, Fluo-8 calcium fluorescence, 1536-well. Muscarinic acetylcholine receptor M1 (Homo sapiens), P11229. CHO-K1 hM1, ACh EC20; 0% = ACh EC20, 100% = maximal ACh. activation, % at 3 µM. 360,000 tested, 0.088% active; in the data active = activation above about 19%, passing the limit was not always enough
Target sequence (P11229 whole entry, looked up): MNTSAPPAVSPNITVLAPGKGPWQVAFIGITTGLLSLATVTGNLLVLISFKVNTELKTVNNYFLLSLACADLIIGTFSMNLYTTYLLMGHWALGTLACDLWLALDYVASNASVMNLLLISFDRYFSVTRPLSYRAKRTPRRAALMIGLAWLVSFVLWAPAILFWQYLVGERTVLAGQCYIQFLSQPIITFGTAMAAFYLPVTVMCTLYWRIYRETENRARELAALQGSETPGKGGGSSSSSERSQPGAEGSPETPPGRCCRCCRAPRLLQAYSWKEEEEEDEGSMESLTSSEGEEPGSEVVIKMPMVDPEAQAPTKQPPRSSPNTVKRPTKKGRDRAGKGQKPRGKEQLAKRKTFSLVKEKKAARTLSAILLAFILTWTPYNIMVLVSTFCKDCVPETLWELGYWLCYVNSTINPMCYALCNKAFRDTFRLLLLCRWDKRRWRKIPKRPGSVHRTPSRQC
CHRM1 agonist – human M1 muscarinic receptor agonists, primary screen, Fluo-8 calcium fluorescence, CHO-K1 cells, HTS. activation, % at 3 µM. Muscarinic acetylcholine receptor M1 (Homo sapiens), P11229. AID 588814, 2011. 360,000 tested, 0.33% active. CHO-K1 hM1, agonist mode; 0% DMSO, 100% acetylcholine EC100;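 active = activation above the run's mean compound activation plus 3 SD, cut at about 16% in these data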;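 note: peak over basal fluorescence ratio within a 140 s kinetic read after compound addition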
SKN-1 inh – suppressors of acrylamide-induced Pgst-4::GFP reporter in worms, primary screen, SKN-1 inhibitor project, whole organism, uHTS, GFP/RFP fluorescence ratio, strain VP596 | C. elegans VP596 Pgst-4::GFP/RFP ratio, 24 h | AID 624304, 2012 | 360,000 tested, 0.49% active | inhibition, % at 21.8 µM;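 active = interference check ratio from 0.5 to 1.5 plus GFP to RFP signal ratio inhibition reaching or exceeding a fixed threshold, cut at about 30% in these data, passing the limit was not always enough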
Myeloid diff 2 – induction of myeloid progenitor differentiation, primary screen, cell-based, flow cytometry, MLPCN library | calls only at 10 µM | AID 624256, 2012 | 360,000 tested, 1% active | ER-HoxA9 myeloid progenitors, lysozyme-GFP differentiation;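 active = normalized GFP-positive differentiation at or above the plate's own cutoff, the solvent-only control mean plus 3 SD; inconclusive = no clear call, values can overlap the other calls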;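 note: cells exposed to compound for four days before flow analysis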
M1 antag – human M1 muscarinic receptor antagonists, primary screen, CHO-K1 cells, Fluo-8 calcium fluorescence, 1536-well; 360,000 tested, 1.3% active; AID 588852, 2011; CHO-K1 hM1, ACh EC80 antagonist; inhibition, % at 3 µM;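 active = percent inhibition above its own plate's cutoff, namely the mean of that plate's compound wells plus 3 SD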;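 note: peak over basal fluorescence ratio during 140 s after agonist addition; 0% = ACh EC80 plus DMSO and 100% = DMSO alone without agonist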
An asterisk follows results filed as active; i = inactive; ? = inconclusive; . = no result given; + = active, no number; ! = repeats disagree. The list is not random: actives were taken first. Their share in the collection is about 3.5%.

SMILES	ATG4B inh	M1 PAM	CHRM1 agonist	SKN-1 inh	Myeloid diff 2	M1 antag
COc1ccccc1NC(=O)N1CCc2[nH]c3ccc(Cl)cc3c2C1	-1	-1	22*	15	i	-4
COc1ccc(C2C(Oc3ccccc3)C(=O)N2c2cc(C)ccc2C)cc1OC (stereo not drawn)	-4	1	-5	3	i	-4
Cc1cccc(OCCCC(=O)Nc2nnc(C3CCCO3)s2)c1C (stereo not drawn)	1	6	3	-10	i	-7
CC1(C(=O)NCCC(F)(F)F)Cc2c(-c3ccccc3)ccnc2O1 (stereo not drawn)	.	0	-1	22	i	-4
O=C(COc1ccccc1)N1c2ccccc2Sc2ccccc21	-5	-16	-9	7	i	15
CN(C)C(=O)c1ccc(Nc2nc(-c3cccs3)nc3ccccc23)cc1	-31	-15	-2	12	i	26*
Cc1cc2cc(CNC(=O)C(C)Oc3ccccc3)ccc2n1C (stereo not drawn)	-12	-12	-7	55	i	18
COc1ccc(N(C(C)=O)c2nc3ccccc3[nH]2)cc1	-2	4	-1	-2	i	-5
COc1ccccc1N1CCN(c2cc(=O)n(Cc3ccc(F)cc3)c(=O)[nH]2)CC1	-3	9	0	-11	+	-15
O=c1c2ccc([N+](=O)[O-])cc2ncn1CCOc1ccc(Cl)cc1	-2	-15	-1	15	i	44*
COc1cccc(NC(=O)CCS(=O)(=O)c2ccc3c(c2)oc(=O)n3C)c1	4	15	-2	-4	i	-16
CCN=C1SC(CC(=O)Nc2ccccc2)C(=O)N1CC (stereo not drawn)	0	-16	2	29	i	29*!
O=C(c1ccc(COc2ccc(Br)cc2)o1)N1N=C(C(F)F)CC1(O)C(F)F (stereo not drawn)	-5	-25	-7	6	i	33*
Cc1cc(-c2ccccc2)c2c(n1)sc1c(O)cc(=O)[nH]c12	-2	.	.	.	.	.
CCC(=O)N1CCCc2cc(S(=O)(=O)N3CCN(c4ccccc4F)CC3)ccc21	-1	-7	-1	-1	+	6
N#Cc1c(C(F)(F)F)cc(-c2ccco2)nc1SCc1ccncc1	7	-3	8	26	+	12
CCOC(=O)C1CCCN(CCC(=O)Nc2cccc(Cl)c2C)C1 (stereo not drawn)	-1	-16	22*	24	i	24
O=C(NCc1ccncc1)c1ccc(-c2ccc(F)c(F)c2)c2ccoc12	.	-7	4	62*	i	15
CCOc1ccc(OC(=O)C(CCS(C)(=O)=O)N2C(=O)c3ccccc3C2=O)cc1 (stereo not drawn)	-5	11	-4	14	+	-5
CCOC(=O)C1CCCN(Cc2nc3ccc([N+](=O)[O-])cc3c(=O)n2-c2ccc(OC)cc2OC)C1 (stereo not drawn)	-2	-26	54*	-4	i	51*
Cc1cccc(N2CCN(C3C(=O)Nc4ccccc4-n4nnnc43)CC2)c1C (stereo not drawn)	.	.	.	23	i	.
CCc1nc(-n2[nH]c(=O)c3ccccc3c2=O)c2c3c(sc2n1)CCCC3	16	5	-3	-6	i	-12
C[C@@H]1CN([C@@H](C)CO)C(=O)CCCn2nncc2CO[C@@H]1CN(C)C(=O)CCC(F)(F)F	.	1	-2	1	i	-10
